The values that follow come from PubChem BioAssay (NCATS).

Where “and” joins values, the source holds several entries; their conditions need not be identical. Identical values can stand only once. A number with no mark means an inactive call. Records with an inconclusive call do not appear. Calls of active or inactive are those of the source. Unless noted, no rule for the calls is given here.

Sequence of Nuclear receptor subfamily 1 group I member 2 (Rattus norvegicus) (Q9R1A7 whole entry, looked up): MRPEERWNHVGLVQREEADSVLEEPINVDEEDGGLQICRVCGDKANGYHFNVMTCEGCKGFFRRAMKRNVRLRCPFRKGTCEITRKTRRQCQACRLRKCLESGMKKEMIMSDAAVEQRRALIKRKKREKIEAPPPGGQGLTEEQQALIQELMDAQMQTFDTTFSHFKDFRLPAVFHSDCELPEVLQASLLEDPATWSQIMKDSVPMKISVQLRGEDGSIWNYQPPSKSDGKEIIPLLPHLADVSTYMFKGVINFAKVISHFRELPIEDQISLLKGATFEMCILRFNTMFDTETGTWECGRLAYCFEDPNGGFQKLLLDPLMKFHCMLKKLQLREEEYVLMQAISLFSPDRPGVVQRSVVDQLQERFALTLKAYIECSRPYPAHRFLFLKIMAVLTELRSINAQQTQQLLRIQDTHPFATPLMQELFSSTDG

Tested on in one test: not listed separately
The test can be described thus: qHTS assay for cell viability of the p53RE-bla HCT-116 cell line (AID 743292; active = well fitted cell-killing curve with a large enough effect; also: % is scaled to controls: 0 for no effect and ±100 for the full control effect; nearly all actives have a fitted effect of over 55% in size). The following applies: p53RE-bla HCT-116 viability, ATP luminescence, 16 h; series mostly up to 95 µM; activity change, negative = cytotoxicity: at the top concentration. In short, it runs like this:
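Viability of compound-treated p53RE-bla HCT-116 cells is taken from ATP-dependent luciferase luminescence. Treatment lasts 16 h at 37 C after a 5 h settling period; detection follows 30 min at room temperature.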
(qHTS replaces the single test concentration by a dilution series.)
As to `CC1CCCCC1NC(=O)Nc1ccccc1` (stereo unspecified), the “activity change, negative = cytotoxicity” value is -5.04%.
Same read-out and setting: the value for `CCOP(=S)(OCC)SCC(=O)NC(C)C` was 3.71%.
`C/C(=N\NC(=O)Nc1cc(F)cc(F)c1)c1ncccc1C(=O)O`: the Potency entry is “inactive”.
Consider `C=CCC1=C(C)[C@@H](OC(=O)[C@@H]2[C@@H](C=C(C)C)C2(C)C)CC1=O`, for which the “activity change, negative = cytotoxicity” value is -5.3%.
For the compound `C=CC(=O)OCCCCCC(C)C`, the “activity change, negative = cytotoxicity” value was 1.8%.
The same measure, in the same setting: the value for `CCC(C)n1c(=O)[nH]c(C)c(Br)c1=O` (stereo unspecified) was -8.7%.
Still for that read-out and setting: the value for `COP(=S)(OC)Oc1ccc([N+](=O)[O-])c(C)c1` was 7.5%; that for `CCN(CC)C(=O)C(C)Oc1cccc2ccccc12` (stereo unspecified) was 5.57%; that for `CCCCC(CC)C(=O)Cl` (stereo unspecified) was 4.86%.
Same read-out and setting: in the case of `Cc1c(F)c(F)c(COC(=O)C2C(/C=C(\Cl)C(F)(F)F)C2(C)C)c(F)c1F` (stereo unspecified) it was -26.5%; in that of `Nc1ccc([N+](=O)[O-])cc1Cl`, -5.04%.
As to `CNC(=O)Oc1ccc(N(C)C)c(C)c1`, the “activity change, negative = cytotoxicity” value was -0.791%.

A further test has as its target Nuclear receptor subfamily 1 group I member 2 (Rattus norvegicus) (UniProt Q9R1A7). The test can be described thus: qHTS assay for small molecule activators of the rat pregnane X receptor (rPXR) signaling pathway (AID 651751). Also: 0% is about no effect. Conditions: rPXR reporter cells, luciferase (One-Glo), 24 h.
Take `O=S(=O)(c1ccc(O)cc1)c1ccc(O)cc1`: the max response was -2.78%.
On the same count and under the same terms, the value for `COc1ccc(O)c(C(C)(C)C)c1` was 3.52%; that for `O=[N+]([O-])c1ccc(Oc2ccc(C(F)(F)F)cc2[N+](=O)[O-])cc1` was 11.4%; that for `CN(C)P(=O)(N(C)C)N(C)C` was -0.946%.
On the same count and under the same terms, the value for `O=c1[nH]c2ccccc2c(=O)o1` was -5.81%.
The same measure, in the same setting: the value for `COc1ccc(C(O)(c2cncnc2)C2CC2)cc1` (stereo unspecified) was 3.59%; that for `CN(C)c1nc(=O)n(C2CCCCC2)c(=O)n1C` was 1.22%; that for `C=CC1(C)OC(=O)N(c2cc(Cl)cc(Cl)c2)C1=O` (stereo unspecified) was -0.0091%.
For the compound `COC(=O)c1ccccc1CS(=O)(=O)NC(=O)Nc1nc(OC)cc(OC)n1`, the max response was -0.458%.
The same measure, in the same setting: the value for `CCC[CH2][Sn]([CH2]CCC)([O]C(C)=O)[O]C(C)=O` was -0.354%; that for `O=P(O)(O)CCCl` was -9.16% and -4.17%; that for `CCCCN(CC)C(=O)SCCC` was 4.32%.
The same measure, in the same setting: the value for `NS(=O)(=O)C(F)(F)C(F)(F)C(F)(F)C(F)(F)C(F)(F)C(F)(F)C(F)(F)C(F)(F)F` was -9.61%; that for `CCOP(=O)(NC(C)C)Oc1ccc(S(C)=O)c(C)c1` (stereo unspecified) was -1.03%.
Consider `COP(=S)(OC)Oc1nc(Cl)c(Cl)cc1Cl`, for which the max response was -1.85%.
The same measure, in the same setting: in the case of `CCOP(=O)(O)C(N)=O` it was -2.01%.
`COC(=O)c1ccccc1S(=O)(=O)NC(=O)N(C)c1nc(C)nc(OC)n1`: the max response is 0.907%.
`Clc1ccc(C(Cl)(Cl)Cl)cc1`: the max response is 2.13%.
On the same count and under the same terms, in the case of `CCOC1Oc2ccc(OS(C)(=O)=O)cc2C1(C)C` (stereo unspecified) it was 11.5%; in that of `COCc1cnc(C2=NC(C)(C(C)C)C(=O)N2)c(C(=O)O)c1` (stereo unspecified), -0.0309%; in that of `CCNc1nc(NC(C)(C)C)nc(SC)n1`, 2.02%.
Same read-out and setting: in the case of `CCCCC(CC)COC(=O)Cl` (stereo unspecified) it was 4.58%; in that of `CCOc1nc(NC)nc(NC(=O)NS(=O)(=O)c2ccccc2C(=O)OC)n1`, 1.05%; in that of `C/C(=N\NC(=O)Nc1cc(F)cc(F)c1)c1ncccc1C(=O)O`, -0.995% and 1.1%.
Take `C=CC(=O)OCCCCCC(C)C`: the max response was 0.944%.
Still for that read-out and setting: in the case of `CCC(C)n1c(=O)[nH]c(C)c(Br)c1=O` (stereo unspecified) it was -6.26%; in that of `COP(=S)(OC)Oc1ccc([N+](=O)[O-])c(C)c1`, -1.75%; in that of `CCCCC(CC)C(=O)Cl` (stereo unspecified), -0.98%.
In the case of `CC(Oc1cc(Cl)c(Cl)cc1Cl)C(=O)O` (stereo unspecified), the max response is 2.63%.
In the case of `Cc1c(F)c(F)c(COC(=O)C2C(/C=C(\Cl)C(F)(F)F)C2(C)C)c(F)c1F` (stereo unspecified), the max response was -1.61%.
On the same count and under the same terms, in the case of `Nc1ccc([N+](=O)[O-])cc1Cl` it was 2.06%.
On the same count and under the same terms, the value for `CNC(=O)Oc1ccc(N(C)C)c(C)c1` was 2.85%.

Tested on in a further test: not listed separately
As to the kind of experiment: qHTS assay for small molecule activators of the human pregnane X receptor (PXR) signaling pathway (AID 720659). Also: 0% is about no effect. The following applies: DPX-2 HepG2 CYP3A4-luciferase, 24 h; series mostly up to 92.3 µM; activation: at the top concentration.
In the case of `O=S(=O)(c1ccc(O)cc1)c1ccc(O)cc1`, the “activation” value is 14%.
Consider `O=[N+]([O-])c1ccc(Oc2ccc(C(F)(F)F)cc2[N+](=O)[O-])cc1`, for which the “activation” value was 0%.
Still for that read-out and setting: the value for `CN(C)P(=O)(N(C)C)N(C)C` was 0.907%; that for `O=c1[nH]c2ccccc2c(=O)o1` was -0.825%; that for `COc1ccc(C(O)(c2cncnc2)C2CC2)cc1` (stereo unspecified) was 2.86%.
Same read-out and setting: in the case of `CN(C)c1nc(=O)n(C2CCCCC2)c(=O)n1C` it was 0%; in that of `COC(=O)c1ccccc1CS(=O)(=O)NC(=O)Nc1nc(OC)cc(OC)n1`, 1.64%; in that of `CCC[CH2][Sn]([CH2]CCC)([O]C(C)=O)[O]C(C)=O`, -7.68%.
As for `O=P(O)(O)CCCl`, the result was inactive.
`CCCCN(CC)C(=O)SCCC`: the “activation” value is -2.29%.
On the same count and under the same terms, in the case of `CCOP(=O)(NC(C)C)Oc1ccc(S(C)=O)c(C)c1` (stereo unspecified) it was 0%; in that of `COP(=S)(OC)Oc1nc(Cl)c(Cl)cc1Cl`, 6.57%.
On the same count and under the same terms, in the case of `CCOP(=O)(O)C(N)=O` it was -6.04%; in that of `COC(=O)c1ccccc1S(=O)(=O)NC(=O)N(C)c1nc(C)nc(OC)n1`, 4.28%.
Take `Clc1ccc(C(Cl)(Cl)Cl)cc1`: the “activation” value is -4.27%.
For the compound `COCc1cnc(C2=NC(C)(C(C)C)C(=O)N2)c(C(=O)O)c1` (stereo unspecified), the “activation” value is -6.91%.
On the same count and under the same terms, the value for `CCCCC(CC)COC(=O)Cl` (stereo unspecified) was 14.1%; that for `CCC(C)n1c(=O)[nH]c(C)c(Br)c1=O` (stereo unspecified) was 17.8%; that for `CCCCC(CC)C(=O)Cl` (stereo unspecified) was 29.6%.
Take `CC(Oc1cc(Cl)c(Cl)cc1Cl)C(=O)O` (stereo unspecified): the “activation” value is 5.89%.
The same measure, in the same setting: in the case of `Nc1ccc([N+](=O)[O-])cc1Cl` it was 5.15%; in that of `CNC(=O)Oc1ccc(N(C)C)c(C)c1`, 23.5%.
